Source: PubChem BioAssay
KB-3-1 tox – kills parental KB-3-1 adenocarcinoma cells; Potency, µM (highest dose often 46.1 µM), hits mostly cytotoxic; actives 1.4% (n = 400,000); AID 1347075; KB-3-1 viability, CellTiter-Glo ATP luminescence, 72 h; note: nearly all actives have a fitted effect of over 60% in size
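72 h, 37 °C compound treatment of KB-3-1 parental cells; CellTiter-Glo added, 10 min, luminescence read. Data corrected against DMSO-only plates and normalized before curve fitting.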
DT40 TDP1 no CPT – qHTS for Inhibitors of human tyrosyl-DNA phosphodiesterase 1 (TDP1): qHTS in cells in absence of CPT | DT40 Tdp1-/- hTDP1 cells, no CPT, ATP luminescence, 48 h | Potency, µM (series often up to 46.2 µM), for the others: at the top dose activity change, negative = growth inhibition, hits mostly inhibitors | actives 15% (n = 420,000) | AID 686978, 2013; note: nearly all actives have a fitted effect of over 55% in size
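Growth of hTDP1-complemented DT40 Tdp1-knockout cells is measured by ATP luminescence after at least 48 hr compound exposure at 37 °C, with DMSO substituting for the 20 nM CPT used in the parallel screen.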
HT1080-NT tox – kills 2HG-producing HT-1080-NT fibrosarcoma cells; actives 1.6% (n = 360,000); AID 686970; HT-1080-NT fibrosarcoma viability, CellTiter-Glo ATP luminescence, 48 h; Potency, µM (series often up to 46.1 µM), without a hit: at the highest dose activity, negative = less viability, hits mostly cytotoxic;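 note: NT is the 2HG producing partner of a matched IDH1 knockdown line; 0% = DMSO-treated cells and -100% = media-only wells without cells; nearly all actives have a fitted effect of over 55% in size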
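HT-1080-NT fibrosarcoma cells (2HG-overproducing), 750 cells/well in RPMI with 5% FBS, dosed after 2 h and incubated 48 h at 37C. CellTiter-Glo luminescence normalized to DMSO and no-cell wells; concentration-response curves fitted and classed.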
TDP1 cell CPT – growth inhibition of DT40 Tdp1-/-;hTDP1 cells with camptothecin (screen for TDP1 inhibitors); chicken DT40 Tdp1-/-;hTDP1 cells + 20 nM CPT, ATP luminescence, 48 h; Potency, µM (titrated, usually from 46.2 µM), for inactives: top-dose activity change, negative = growth inhibition, actives largely listed as inhibitors; actives 12% (n = 420,000); note: nearly all actives have a fitted effect of over 55% in size
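Chicken DT40 Tdp1-/- cells complemented with human TDP1, 400 cells/well, exposed to compounds plus 20 nM camptothecin for at least 48 h at 37 C; viability read as ATP content by CellTiter-Glo luminescence.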
HT1080 IDH1KD tx – toxicity to HT-1080 IDH1 knockdown cells (counter line) | AID 686971 | HT-1080 IDH1 knockdown viability, ATP luminescence, 48 h | Potency, µM (titrated, usually from 46.1 µM), for the others: at the top dose activity, negative = toxicity, actives largely listed as cytotoxic | actives 2% (n = 360,000);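 note: 0% = DMSO wells and -100% = cell-free medium wells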
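Using the IDH1-knockdown HT-1080 line run in the same batch and compound series as the NT line, viability after 48 h at 37 °C was determined by CellTiter-Glo luminescence and expressed as % activity.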
KB-V1 cytotox – KB-V1 MDR subline cytotoxicity. KB-V1 MDR cells viability, CellTiter-Glo, 72 h. Potency, µM (series often up to 46.1 µM), hits mostly cytotoxic. actives 3.4% (n = 400,000); note: nearly all actives have a fitted effect of over 60% in size
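Cytotoxicity via CellTiter-Glo luminescence after 72 h compound exposure at 37 degrees C. Cells: drug-selected KB-V1 line, DMEM phenol-red free plus 10% FBS. Compounds tested at multiple concentrations; normalized data fitted to concentration-effect curves.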
The depositor's hits bear a star; i = inactive; ? = inconclusive; . = not tested or not shown; ! = a repeat was not active. Compounds with a hit are over-represented: about 19% of the library has one in this group of screens. Calls come from the whole dose curve; as a rule, active = well fitted curve in the direction sought with a large enough effect; inconclusive = small, poorly fitted or top-dose-only effect, or another doubt; inactive = no such curve, though single readings can be large; an effect the other way counts as inactive or inconclusive. Unless noted, % is set by controls: 0 for no effect and ±100 for the full control effect; potency is the fitted concentration of half-maximal effect.

SMILES	KB-3-1 tox	DT40 TDP1 no CPT	HT1080-NT tox	TDP1 cell CPT	HT1080 IDH1KD tx	KB-V1 cytotox
COC(=O)C1=C(c2ccc(Cl)c(C(F)(F)F)c2)C[C@@H]2CC[C@H]1N2C(=O)NCCCOC(C)C	i	13µM*	-6%	26µM*	-2%	i
O=C(Oc1ccccc1)N1CCC2(CCCN(Cc3ccccc3)C2)CC1	.	?	.	4%	.	.
CN1CCc2cc3c(cc2C1O)OCO3 (stereo unspecified)	.	3%	.	7%	.	.
CC1(C)C(O)CC(O)[C@]2(C)C1CC(O)[C@]1(C)C2CC[C@@]2(C)C(c3ccoc3)CC3OC312 (stereo partly specified)	.	-13%	.	-8%	.	.
Cc1ccc(NC(=O)COc2ccc(-c3nn(C)c(=O)c4ccccc34)cc2)c(C)c1	.	13µM*	.	16µM*	.	.
COC(=O)C1=C(c2cc3ccccc3o2)C[C@@H]2CC[C@H]1N2C(=O)NCCO	i	-26%	-1%	-12%	4%	i
CC(C)[C@@H]1CN[C@H](C(=O)O)[C@@H]1CC(=O)O	.	-16%	.	-1%	.	.
FC(F)(F)c1ccc2c(c1)nnn2C1CCN(Cc2nnnn2Cc2ccccc2)CC1	i	?	-25%	?	?	?
CNc1ccc2oc(C[C@H]3O[C@]4(CC[C@H]3C)O[C@H]([C@H](C)C(=O)c3ccc[nH]3)[C@H](C)C[C@H]4C)nc2c1C(=O)O	.	1.1µM*	.	1.5µM*	.	.
O=C(c1ccc(F)cc1)N1CCC2(CC1)OCCO2	i	-5%	-1%	0%	-16%	i
NCC(=O)c1ccccc1	?	0%	0%	?	3%	?
CNS(=O)(=O)c1cc(NC(=O)c2cccc3cccnc23)ccc1C	i	21µM*	10%	23µM*	-5%	?
COC(=O)C1=C(c2cccc(OCc3ccccc3)c2)C[C@@H]2CC[C@H]1N2C(=O)NCc1ccccc1C(F)(F)F	i	23µM*	2%	21µM*	-3%	i
O=S(=O)(c1ccccc1C(F)(F)F)N1CCN(c2ncnc3sccc23)CC1	?	8.2µM*	-21%	15µM*	-28%	?
CC(C)c1ccc(N2C(=O)NC(=O)/C(=C\C=C\c3ccco3)C2=O)cc1	?	?	4.1µM*	?	5.8µM*	?
CSc1ccc(C(=O)C2CCCN(CCCn3cccn3)C2)cc1 (stereo unspecified)	i	-25%	-1%	?	-15%	?
Cc1cc(Cl)ccc1C(=O)C1CCCN(Cc2ccon2)C1 (stereo unspecified)	i	?	0%	?	1%	16µM*
CC(C)C(=O)N1CCN(CCN=Cc2c(O)n(C)c(=O)n(C)c2=O)CC1	i	4%	16%	6%	-1%	i
Cc1ccc(NC(=O)CN2C(=O)CN=C(c3ccccc3)c3ccccc32)c(C)c1	i	?	.	?	.	i
c1ccc2sc(C3(N4CCCC4)CCCCC3)cc2c1	.	21µM*	.	?	.	.
CN1CCN(c2nc3c(c(=O)[nH]2)CCC3)CC1	i	23%	-2%	-8%	-2%	?
CCn1c(C)c(C(=O)NCCc2ccccc2)c2cc(OC)ccc21	i	-22%	-1%	-3%	-11%	i
c1cc2c(cc1NC1=NCCO1)CCCC2	15µM*	?	?	18µM*	?	?
O=c1[nH]c(=O)n(CCc2ccccc2)c(O)c1C=NCCN1CCNCC1	i	-11%	0%	-10%	1%	i
COC(C)C(O)(C(=O)OC1=CCN2CC[C@H](O)[C@H]12)C(C)C (stereo partly specified)	.	21µM*	.	11µM*	.	.
SMILES	KB-3-1 tox	DT40 TDP1 no CPT	HT1080-NT tox	TDP1 cell CPT	HT1080 IDH1KD tx	KB-V1 cytotox
C[C@H]1C[C@H]2[C@@H]3CCC4=CC(=O)C=C[C@]4(C)[C@@]3(F)[C@@H](O)C[C@]2(C)[C@@]1(O)C(=O)CCl	.	0.053µM*	.	-97%	.	.
O=C(O)C1C2c3ccccc3C(c3ccccc32)C1C(=O)Nc1ccccc1 (stereo unspecified)	i	-18%	0%	-8%	-4%	i
CN(C)C(=O)Oc1cccc(-c2cn3cc(Cl)ccc3n2)c1	i	-27%	8%	-30%	-1%	13µM*
CC[C@@]1([C@@H]2O[C@@H]([C@H]3O[C@@](O)(CO)[C@H](C)C[C@@H]3C)C[C@@H]2C)CC[C@H]([C@]2(C)CC[C@]3(C[C@H](O)[C@@H](C)[C@@H]([C@@H](C)[C@@H](OC)[C@H](C)C(=O)O)O3)O2)O1 (stereo in doubt)	.	0.21µM*	.	0.23µM*	.	.
CCCCCCCCCCCCCCCC[n+]1ccccc1	5.8µM*!	0.33µM*	12µM*	0.65µM*	10µM*	?
CC(C)C1C(=O)N2CCCC2[C@]2(O)O[C@@](NC(=O)[C@@H]3C=C4c5cccc6[nH]cc(c56)C[C@H]4N(C)C3)(C(C)C)C(=O)N12 (stereo partly specified)	.	?	.	9.4µM*	.	.
COC(=O)CN1C(=O)CN=C(c2ccccc2Cl)c2cc(Br)ccc21	i	?	-9%	-9%	6%	i
COc1cccc(-n2c(CN3CCN(C)CC3)nc3ccc([N+](=O)[O-])cc3c2=O)c1	i	?	2%	?	1%	i
CC[C@H](O)C(C[C@H](C)N(C)C)(c1ccccc1)c1ccccc1	.	?	.	44µM*	.	.
COC/C=C1\CN2C3C[C@@H]1[C@H]1COC4=Nc5cc(OC)c(OC)c(OC)c5[C@@]43C[C@@H]12	i	-10%	0%	8%	-1%	i
COc1cc2c(cc1OC)C1C(=O)c3ccc4c(c3OC1CO2)CC(C(C)C)O4 (stereo unspecified)	?	0.033µM*	?	0.18µM*	?	i
Cc1cc(C)n(-c2ccc(NN=C(C#N)C#N)cc2)n1	i	7.3µM*	9%	10µM*	?	i
